Assay results taken from PubChem BioAssay AID1952 (The Scripps Research Institute Molecular Screening Center, 2009).
Among all 2,400 compounds or so, about 1,200 (50%) were called active. Cut-off read from the data, not from the text of the source: active = inhibition above about 24%; inactive = the rest. So high a share suggests a set chosen from earlier hits. Only a sample is shown.

These molecules were tested against Neuropeptides B/W receptor type 1 (Homo sapiens) (UniProt P48145) (assay: GPR7 receptor antagonists, confirmation, cell-based, fluorescence, single concentration (AID 1952;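 note: stimulated with the GPR7 agonist NPW; 0% = agonist plus vehicle and 100% = vehicle alone without agonist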)). Conditions: GPR7-expressing cells, calcium fluorescence antagonist mode; at 4.4 µM; stronger effect = higher value.
Neuropeptides B/W receptor type 1 (Homo sapiens), sequence (P48145 whole entry, looked up): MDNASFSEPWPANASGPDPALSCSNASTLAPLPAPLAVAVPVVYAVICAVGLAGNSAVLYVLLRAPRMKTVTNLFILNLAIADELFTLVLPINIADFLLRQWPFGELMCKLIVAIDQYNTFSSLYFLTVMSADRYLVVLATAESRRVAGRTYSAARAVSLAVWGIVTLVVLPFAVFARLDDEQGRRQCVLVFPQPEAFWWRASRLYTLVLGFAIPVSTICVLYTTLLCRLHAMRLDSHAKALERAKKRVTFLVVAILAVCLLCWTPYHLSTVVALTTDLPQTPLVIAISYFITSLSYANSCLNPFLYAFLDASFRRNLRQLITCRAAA

| SMILES | inhibition |
| --- | --- |
| N=c1c2c(-c3ccccc3)c(-c3ccccc3)n(Cc3ccccc3)c2ncn1CCCO | 26.6% (active) |
| c1ccc(C2CNCc3c2ccc2ccccc32)cc1 (stereo not given) | 89.5% (active) |
| COc1ccccc1Oc1ccc(S(=O)(=O)Nc2cccnc2)cc1 | 16.8% (inactive) |
| COc1ccccc1N1CCN(c2ncnc3sc(C)c(-c4ccccc4)c23)CC1 | 37.2% (active) |
| C=CCNC(=O)COC(=O)c1ccccc1C(=O)N(C)C1CCCCC1 | -3.62% (inactive) |
| CCN1CCN(c2ccc([N+](=O)[O-])cc2C(=O)c2ccc(Cl)cc2)CC1 | 39.6% (active) |
| O=C(CSc1nnc(-c2ccco2)o1)NCC(=O)c1ccccc1 | -14.8% (inactive) |
| CC(C(=O)N1CCN(c2ccccc2F)CC1)c1ccc([N+](=O)[O-])cc1 (stereo not given) | 42.2% (active) |
| CCc1ccc(N(C(=O)c2csnn2)C(C(=O)NC2CCCCC2)c2ccncc2)cc1 (stereo not given) | 34.2% (active) |
| Cc1cccc(-c2nc3ccc(C(=O)NCCN4CCN(C)CC4)cc3nc2-c2cccc(C)c2)c1 | 41.8% (active) |
| CCN(CC)Cc1c(C(=O)OC)nnn1-c1nonc1N | -1.39% (inactive) |
| Cc1ccc(NC(=S)N(CCCN2CCC(C)CC2)Cc2ccco2)cc1 | 0.61% (inactive) |
| Cc1c(CCO)c(=O)n(-c2ccccc2)n1S(=O)(=O)c1ccc(F)cc1 | -9.84% (inactive) |
| COc1ccc([N+](=O)[O-])cc1N(CC(O)CN(CC(C)C)CC(C)C)S(=O)(=O)c1ccc(C)cc1 (stereo not given) | 31.9% (active) |
| O=C(CCc1ccccc1)Nc1ccc(NC(=O)C2CC2)nc1 | 17.6% (inactive) |
| O=C(NC(=O)c1ccccc1)Nc1ccccc1O | 12.2% (inactive) |
| CCc1ccc(OCC2c3cc(OC)c(OC)cc3CCN2C(C)=O)cc1 (stereo not given) | 30% (active) |
| Cn1c(=O)c([N+](=O)[O-])c(Oc2ccccc2)c2ccccc21 | 17.2% (inactive) |
| Cc1cccc(NC(=O)c2cccc(C(=O)Nc3cccc(C)c3C)n2)c1C | 37.8% (active) |
| CCN(CC)CCOCCOc1ccc(Cl)c2ccccc12 | 20.8% (inactive) |
| Nc1nnc(SCC(=O)Nc2ccc3nc(SCC(=O)Nc4ccccc4)sc3c2)s1 | 59.8% (active) |
| Oc1cccc(/C=N/Nc2ccc(Cl)nn2)c1O | 4.11% (inactive) |
| Cc1ccc(SCc2cc(=O)[nH]c(N3CCCCC3)n2)cc1 | -9.2% (inactive) |
| CCCCCCCCCCOC(=O)Cn1c(COc2cccc(OC)c2)[n+](C)c2ccccc21 | 78.9% (active) |
| CCOc1ccc(Cn2nnc(C(=O)NCc3ccccc3)c2N)cc1 | 52.4% (active) |
